High-throughput results from PubChem BioAssay.
NPSR antagonist: blocks cAMP signaling of the human neuropeptide S receptor | 220,000 tested, 1% active | Q6W5P4 | AID 1461 | CHO-NPSR cells, cAMP TR-FRET, antagonist mode | Potency, µM (top dose mostly 38.3 µM), inactives show top-dose activity change, negative = inhibition, actives largely listed as inhibitors; also: % is scaled to controls: 0 for no effect and ±100 for the full control effect; nearly all actives have a fitted effect of over 50% in size
Target sequence (Q6W5P4 whole entry, looked up): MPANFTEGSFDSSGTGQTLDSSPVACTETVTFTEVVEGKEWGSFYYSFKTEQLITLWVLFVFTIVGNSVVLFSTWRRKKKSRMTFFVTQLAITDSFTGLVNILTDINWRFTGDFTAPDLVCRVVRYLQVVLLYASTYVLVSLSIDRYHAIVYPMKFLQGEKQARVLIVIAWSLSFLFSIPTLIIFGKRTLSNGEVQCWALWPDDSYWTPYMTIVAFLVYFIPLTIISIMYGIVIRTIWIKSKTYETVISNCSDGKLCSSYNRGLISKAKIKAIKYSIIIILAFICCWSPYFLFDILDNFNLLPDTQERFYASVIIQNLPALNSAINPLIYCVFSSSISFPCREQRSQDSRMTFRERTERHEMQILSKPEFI
mIDH1 inhibitor: blocks human mutant IDH1 R132H enzyme | O75874 | IDH1-R132H enzyme, NADPH consumption, diaphorase/resazurin fluorescence | Potency, µM (highest dose often 76.6 µM), for the others: at the top dose activity change, negative = inhibition, hits mostly inhibitors | 390,000 tested, 0.093% active; also: % is scaled to controls: 0 for no effect and ±100 for the full control effect; nearly all actives have a fitted effect of over 65% in size
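IDH1-R132H (0.5 ug/mL) preincubated 30 min with compound, then NADPH (0.016 mM) and alpha-KG (2 mM) added; 80 min at RT, pH 7.5. Remaining NADPH coupled via diaphorase/resazurin to fluorescence (540/590 nm); concentration-response curves normalized to no-enzyme control.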
HTT aggregate: reduces HttQ103-GFP aggregates in PC12 cells; PC12 HttQ103-GFP aggregates, Acumen cytometry, 40 h; Potency, µM (titrated, usually from 46.1 µM), without a hit: top-dose activity change, negative = inhibition, hits mostly inhibitors; 220,000 tested, 1.1% active; AID 1688; also: % is scaled to controls: 0 for no effect and ±100 for the full control effect; nearly all actives have a fitted effect of over 60% in size
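PC12/HTTQ103-GFP, ecdysone-inducible; teb 100 nM; cpd qHTS titration; GFP aggregates read on laser cytometer, Ex 488/Em 500-530 nm.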
HTT cytoprotect: cytoprotection in Huntington HTT-Q103 PC12 cell model. PC12 HTT-Q103 induced, cytoprotection, ATP luminescence, 40 h. Potency, µM (titrated, usually from 56.4 µM), without a hit: cytoprotection (ATP increase), hits mostly activators. 230,000 tested, 0.14% active; also: % of control where 0% means no effect; nearly all actives have a fitted effect of over 45% in size
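Stable PC12 Q103-GFP cells in serum-supplemented, phenol red-free DMEM; induction by tebufenozide at 100 nM final; compound dose series; cell viability quantified luminescently from ATP.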
AT treatment: potential ataxia-telangiectasia treatment | 320,000 tested, 0.19% active | AID 485349 | Potency, µM (series often up to 57.5 µM), without a hit: top-dose activation, usual class: activators | F2112 A-T fibroblasts, KAP-1 phosphorylation AlphaLISA; neocarzinostatin DNA damage 30 min before lysis; also: % of control where 0% means no effect; nearly all actives have a fitted effect of over 45% in size
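ATM-like activity read as KAP-1 phosphorylation via AlphaLISA donor/acceptor antibody pairs after lysis and 6 hr at 25C. Cells were ATM-null patient fibroblasts (F2112, hTERT), dosed 60 min, then exposed to the DSB inducer NCS for 30 min.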
Starred values were filed as active, the others as inactive; [ ] = another dose, or the depositor's remark. Rows were chosen to be rich in hits. Some 1.1% of all compounds tested hit in one or more screens of this group. Calls follow the shape of the dose curve; as a rule, active = well fitted curve in the direction sought with a large enough effect; inconclusive = small, poorly fitted or top-dose-only effect, or another doubt; inactive = no such curve, though single readings can be large; an effect the other way counts as inactive or inconclusive. Potency is read from the fitted curve at half-maximal effect.

Screening N/C(=N\OC(=O)c1ccc([N+](=O)[O-])cc1)c1cccnc1 returned NPSR antagonist 12%[46.1 µM], mIDH1 inhibitor 5%, HTT aggregate 12%, HTT cytoprotect 3%[10 µM] and AT treatment -4%.
Screening CN1/C(=C\C(=O)C[n+]2ccc(C(=O)c3ccccc3)cc2)C(C)(C)c2ccccc21 returned NPSR antagonist 7%, mIDH1 inhibitor 18%, HTT aggregate 13µM*, HTT cytoprotect -18%[10 µM] and AT treatment -14%.
For O=C(CNC(=O)c1ccccc1Br)N/N=C/c1ccco1 the results were mIDH1 inhibitor 16% and AT treatment 4%.
`Cc1ccccc1NC(=O)CCC(=O)N/N=C/c1cc([N+](=O)[O-])ccc1O` gave NPSR antagonist 3%, mIDH1 inhibitor 10%, HTT aggregate 13µM* and AT treatment -12%.
COC(=O)c1c(NC(=O)Nc2ccc(Cl)cc2)sc(C)c1C was read as NPSR antagonist 10µM*, mIDH1 inhibitor 24%, HTT aggregate 5%, HTT cytoprotect -10% and AT treatment 0%.
N#CCCCS(=O)(=O)c1nnnn1-c1ccc(F)cc1Br was read as HTT cytoprotect 7.1µM*.
COc1ccc(-c2ccc(CCC(=O)O)n2CC(=O)Nc2cccc(C(F)(F)F)c2)cc1 was read as mIDH1 inhibitor 22%.
`COc1ccc(-c2cc(-n3c(C(F)(F)F)nc4ccccc43)n(CCC#N)n2)cc1` gave NPSR antagonist -27%[46.1 µM], mIDH1 inhibitor -1%, HTT aggregate 2.8µM*, HTT cytoprotect -16% and AT treatment 3%.
Screening CCN(C(=O)C1CCCN(c2ncnc3c2nc2n3CCCCC2)C1)c1cccc(C)c1 (configuration not stated) returned mIDH1 inhibitor 28%.
CNc1sc(C(=O)c2ccc(F)cc2)c(N)c1-c1nc2ccccc2s1 was read as NPSR antagonist inconclusive, mIDH1 inhibitor 2%, HTT aggregate 4%[9.22 µM] and HTT cytoprotect 17%.
`CCOc1cc(/C=C(\C#N)C(=O)Nc2cccc(C(=O)O)c2)ccc1OCc1ccccc1Cl` gave mIDH1 inhibitor 33µM* and AT treatment -1%.
Screening Cc1ccc(Nc2c(-c3ccccn3)nc3cccc(C)n23)cc1 returned NPSR antagonist -51%, mIDH1 inhibitor 0%, HTT aggregate 7.9µM*, HTT cytoprotect -131% and AT treatment -5%.
For N[C@H]1[C@@H](C(=O)O)[C@H]2C=C[C@H]1C2 the results were HTT cytoprotect -18%[10 µM].
`CCCCOc1ccccc1NC(=O)c1ccco1` gave NPSR antagonist 2%[46.1 µM], mIDH1 inhibitor 2%, HTT aggregate 23%, HTT cytoprotect 12% and AT treatment -1%.
`CCOC(=O)CCS(=O)(=O)c1nc(-c2ccccc2)cc(C(F)(F)F)n1` gave NPSR antagonist 7.9µM*, mIDH1 inhibitor 7%, HTT aggregate 24%, HTT cytoprotect 1%[0.074 µM] and AT treatment 1%.
`CCOC(=O)c1c(C)oc2nc(C)nc(NCCCN3CCN(c4cccc(C)c4)C(C)C3)c12` (configuration not stated) gave mIDH1 inhibitor -8%.
`O=C(CSc1nc2c([nH]c3ccccc32)c(=O)n1-c1ccc(F)cc1)NCc1ccc(F)cc1` gave mIDH1 inhibitor 7%.
For O=C(Nc1ccc(Cl)cc1)Nc1nc(-c2ccccc2O)cs1 the results were NPSR antagonist -25%, mIDH1 inhibitor -5%, HTT aggregate 20%[9.22 µM], HTT cytoprotect -4%[10 µM] and AT treatment 40µM*.
Screening CCN(CC)C(=O)c1sc2c(c1C)c(=O)n(-c1ccc(OC)cc1OC)c(=O)n2CC(=O)c1ccccc1 returned NPSR antagonist -35%, mIDH1 inhibitor -11%, HTT aggregate 4%, HTT cytoprotect 3% and AT treatment 4%.
For Cc1cc(NC(=O)CCCS(=O)(=O)c2nc(-c3cccs3)cc(C(F)(F)F)n2)no1 the results were NPSR antagonist inconclusive, mIDH1 inhibitor 3%, HTT aggregate 10µM*, HTT cytoprotect -88% and AT treatment -6%.
Screening Cc1nc(C)c(C(=O)N/N=C/c2cc(Br)ccc2O)s1 returned NPSR antagonist 4%, mIDH1 inhibitor 0%, HTT aggregate 1.3µM*, HTT cytoprotect -50%[10 µM] and AT treatment 1%.
For O=c1cc(-c2ccccc2Cl)oc2c([N+](=O)[O-])c(O)cc(O)c12 the results were NPSR antagonist -15%, mIDH1 inhibitor 6%, HTT aggregate 1.8µM*, HTT cytoprotect inconclusive and AT treatment 1%.
Screening CC(C)c1ccc(C2C(C#N)=C(N)N3C(=C2C#N)Sc2ccccc23)cc1 (configuration not stated) returned NPSR antagonist 7.9µM*, HTT aggregate 7%, HTT cytoprotect 4% and AT treatment 10%.
`COc1ccc(C(=O)Cn2nnc(-c3ccccc3NC(=O)C3CCCCC3)n2)cc1` gave NPSR antagonist -17%[46.1 µM], mIDH1 inhibitor -7%, HTT aggregate 13µM*, HTT cytoprotect -20% and AT treatment 5%.
Cc1ccc(C(=O)NCc2ccccc2)cc1NC(=O)c1nsc2ccccc12 was read as mIDH1 inhibitor -8%.
`C=C[C@@](C)(O)CC[C@H]1[C@]2(C)CCCC(C)(C)[C@H]2CC[C@]1(C)O` gave HTT cytoprotect 5%.
`CC(=O)Oc1ccc(N(C(C)=O)S(=O)(=O)c2ccccc2)c2ccccc12` gave mIDH1 inhibitor -8%.
`CO/N=C(\C(=O)N[C@@H]1C(=O)N2C(C(=O)[O-])=C(C[n+]3cccc4c3CCC4)CS[C@H]12)c1csc(N)n1` gave HTT aggregate 14% and HTT cytoprotect 24%.
CCNc1ncc2nc(-c3cccs3)c(=O)n(CCc3ccccc3)c2n1 was read as HTT cytoprotect 1.4µM*.
Screening CNCCCCc1cnc(C)c2[nH]c3ccccc3c12 returned HTT cytoprotect 3.5µM*.
For C[C@H](CO)N1C[C@H](C)[C@@H](CN(C)CC2CCCCC2)Oc2c(NS(=O)(=O)c3ccccc3)cccc2C1=O the results were mIDH1 inhibitor 1% and AT treatment 8%.
For COc1ccc(NCc2cc3cc4c(cc3n(CC(=O)Nc3ccccc3)c2=O)OCO4)cc1 the results were mIDH1 inhibitor -5%.
Screening O=C(CNC(=O)c1ccccc1O)N/N=C/c1cc(Br)ccc1OC(=O)/C=C/c1ccco1 returned NPSR antagonist -47%, mIDH1 inhibitor -7%, HTT aggregate 2.5µM*, HTT cytoprotect -172% and AT treatment -3%.
